Assay [1] concerns the target Cytochrome P450 3A4 (Homo sapiens) (UniProt P08684). Description: qHTS Assay for Inhibitors and Substrates of Cytochrome P450 3A4 (AID 884). Note: potency is the fitted concentration of half-maximal effect; nearly all actives have a fitted effect of over 50% in size. In a few lines: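 20 nM human CYP3A4 with 25 uM Luciferin-PPXE (at KM) in 200 mM KPO4, preincubated 10 min with compound; NADPH regeneration started a 60 min RT reaction. Luciferin detected by luminescence, normalized to 57 uM ketoconazole as full inhibition.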
A general note: Quantitative high-throughput screening tests each substance at several concentrations.

Assay [2] shares this target. Nature of the assay: qHTS Assay for Activators of Cytochrome P450 3A4 (AID 885). Note: nearly all actives have a fitted effect of over 65% in size. The essentials: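 Steps: enzyme/substrate mix dispensed; compound added, 10 min RT; NADPH regeneration solution added, 60 min RT; luciferin detection buffer stops reaction; 20 min later luminescence measured.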
Assay [3] is described as follows: Confirmation and Secondary Assay for Modulators of Hemoglobin Beta Chain Splicing at IVS2 654 locus (AID 910).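 Note: HeLa cells stably carrying EGFP split by mutant beta-globin IVS2-654 intron.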 The essentials: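 HeLa cells stably expressing EGFP interrupted by β-globin IVS2-654 intron, seeded overnight in Opti-MEM/2% FCS, then treated 2 days at 37 °C. Restored splicing read as total peak GFP intensity per well by laser scanning cytometry (488 nm excitation, 500–520 nm emission); 500 nM antisense PNA as control.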

Assay [4] concerns the target Ubiquitin carboxyl-terminal hydrolase 1 (Homo sapiens) (UniProt O94782). Description: Inhibitors of USP1/UAF1: Pilot qHTS (AID 504865). Note: potency is the fitted concentration of half-maximal effect; nearly all actives have a fitted effect of over 35% in size. The essentials: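 In 50mM HEPES pH 7.8 containing 0.5mM EDTA, 1mM TCEP, 0.1 mg/ml BSA and 0.01% Tween-20, 1nM USP1/UAF1 is exposed to compound for 15 min, then Ub-Rho (150nM final) is added and fluorescence is read over time.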
Another assay concerns the target Furin (Homo sapiens) (UniProt P09958). Nature of the assay: Furin counterscreen qHTS for Zika virus inhibitors (AID 1347149).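 Note: purified recombinant full-length human furin enzyme at 5 nM; fluorescence gain from furin cutting a BOC-RVRR-AMC peptide substrate over 15 min; top concentration of the series differs between compounds; nearly all actives have a fitted effect of over 70% in size.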 In a few lines:
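Fluorogenic cleavage of BOC-RVRR-AMC (2 microM final, Km ~15 µM) was monitored (ex 340, em 450 nm) at 37C after 15 min RT preincubation of 5 nM furin with compounds in HEPES pH 7.0 buffer with CaCl2 and Triton X-100. Percent inhibition was fitted to a 4-parameter Hill curve.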
Background: A counterscreen serves to expose hits that act by an unwanted route or on another target.

The nature of assay [5]: Confirmatory screen GU Rhodamine qHTS for Zika virus inhibitors qHTS (AID 1347157). Note: potency is the fitted concentration of half-maximal effect; nearly all actives have a fitted effect of over 70% in size. The essentials:
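Compounds, tested up to 114 microM, were incubated for 15 minutes with 25 nM unlinked NS2B-NS3 protease at pH 8.0. Cleavage of 1.5 microM Rhodamine110 substrate was then followed by fluorescence for 15 minutes.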

Assay [6] is described as follows: ZIKV-mCherry secondary qHTS for Zika virus inhibitors (AID 1347158). Note: top concentration of the series differs between compounds. The essentials: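 Vero cells (5,000/well) were given compound, then infected with ZIKV-mCherry at MOI 1 for 48–72 h at 37 °C. After PFA fixation and Hoechst staining, imaging gave percent mCherry-positive cells. The positivity threshold was RFU above 450, 3 SD over negative controls.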
Assay [7] has as its system Zika virus NS2B-NS3 protease (linked). Description: 384 well plate NINDS AMC confirmatory qHTS for Zika virus inhibitors (AID 1347163). Note: potency is the fitted concentration of half-maximal effect; nearly all actives have a fitted effect of over 50% in size. In a few lines:
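Linked NS2B-NS3 protease (final 5 nM, 30 nM or 60 nM) was preincubated with compounds (final up to 1 mM) for ~15 minutes. Ac-VKTGKR-AMC substrate (final 30 microM) then reacted for 25 minutes at room temperature in the dark. Fluorescence (ex 355/em 460 nm) was normalized to no-enzyme and no-inhibitor controls.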

Assay [8] concerns Zika virus NS2B-NS3 protease (linked construct). Nature of the assay: 384 well plate NINDS Rhodamine confirmatory qHTS for Zika virus inhibitors (AID 1347164).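 Note: fluorescence from protease cleavage of Ac-LKRR-rhodamine 110 substrate; top concentration of the series differs between compounds; nearly all actives have a fitted effect of over 65% in size.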 In a few lines:
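Enzyme (final 5/30/60 nM) + cpd (DMSO), ~15 min; add Ac-LKRR-Rd 10 microM final; 25 min RT, dark; FI ex 485/em 538; normalized to no-enzyme, no-inhibitor ctrls; aprotinin intraplate ctrl.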

Assay [9] in a line: Tertiary RLuc qRT-PCR qHTS assay for Zika virus inhibitors (AID 1347169). Note: top concentration of the series differs between compounds; nearly all actives have a fitted effect of over 55% in size. In a few lines: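 Vero, 1,000 cells/well, o/n 37 C; cpd pinned in DMSO; ZIKV-RLuc Cambodian, MOI 1-2, 48-72 h 37 C; live-cell RLuc substrate, lum read at 1-1.5 h.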

The structures appear in SMILES notation. Inconclusive results are not listed. Active and inactive are the calls of the source. Calls come from the whole dose curve; as a rule, active = well fitted curve in the direction sought with a large enough effect; inconclusive = small, poorly fitted or top-dose-only effect, or another doubt; inactive = no such curve, though single readings can be large; an effect the other way counts as inactive or inconclusive.

Sequence of Cytochrome P450 3A4 (Homo sapiens) (P08684 whole entry, looked up): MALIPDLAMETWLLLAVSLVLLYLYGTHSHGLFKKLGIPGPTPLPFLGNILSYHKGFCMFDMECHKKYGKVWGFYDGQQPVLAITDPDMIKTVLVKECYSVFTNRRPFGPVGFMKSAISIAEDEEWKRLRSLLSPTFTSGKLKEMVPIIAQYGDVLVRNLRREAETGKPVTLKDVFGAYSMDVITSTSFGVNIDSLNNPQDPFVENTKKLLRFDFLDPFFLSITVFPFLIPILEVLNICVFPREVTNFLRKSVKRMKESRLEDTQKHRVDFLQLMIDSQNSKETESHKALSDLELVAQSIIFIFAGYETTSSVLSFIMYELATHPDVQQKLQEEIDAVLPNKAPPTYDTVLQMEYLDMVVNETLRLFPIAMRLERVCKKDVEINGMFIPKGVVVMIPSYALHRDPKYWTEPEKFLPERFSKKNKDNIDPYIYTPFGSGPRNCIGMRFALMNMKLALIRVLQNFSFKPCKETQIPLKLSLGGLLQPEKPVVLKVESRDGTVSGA
Sequence of Ubiquitin carboxyl-terminal hydrolase 1 (Homo sapiens) (O94782 whole entry, looked up): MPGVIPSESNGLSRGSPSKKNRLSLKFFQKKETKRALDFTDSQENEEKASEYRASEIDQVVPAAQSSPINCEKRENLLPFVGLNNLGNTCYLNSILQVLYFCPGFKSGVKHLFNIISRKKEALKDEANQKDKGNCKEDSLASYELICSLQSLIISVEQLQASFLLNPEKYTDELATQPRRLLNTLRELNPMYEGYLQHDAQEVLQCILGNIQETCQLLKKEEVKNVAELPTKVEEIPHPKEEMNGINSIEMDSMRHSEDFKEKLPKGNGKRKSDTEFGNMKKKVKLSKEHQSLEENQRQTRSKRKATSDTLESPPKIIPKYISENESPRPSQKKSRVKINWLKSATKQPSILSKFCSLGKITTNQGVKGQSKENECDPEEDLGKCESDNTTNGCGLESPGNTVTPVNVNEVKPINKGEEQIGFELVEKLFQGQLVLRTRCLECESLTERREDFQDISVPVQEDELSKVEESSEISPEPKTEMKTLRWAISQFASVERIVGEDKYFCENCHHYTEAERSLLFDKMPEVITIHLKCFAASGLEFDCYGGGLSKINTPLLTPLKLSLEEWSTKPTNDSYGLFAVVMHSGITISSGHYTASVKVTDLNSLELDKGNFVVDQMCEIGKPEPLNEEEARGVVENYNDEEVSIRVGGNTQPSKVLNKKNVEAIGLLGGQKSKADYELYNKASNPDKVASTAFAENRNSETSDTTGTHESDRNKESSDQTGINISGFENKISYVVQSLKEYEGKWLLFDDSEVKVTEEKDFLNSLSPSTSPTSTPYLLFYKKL
Sequence of Furin (Homo sapiens) (P09958 whole entry, looked up): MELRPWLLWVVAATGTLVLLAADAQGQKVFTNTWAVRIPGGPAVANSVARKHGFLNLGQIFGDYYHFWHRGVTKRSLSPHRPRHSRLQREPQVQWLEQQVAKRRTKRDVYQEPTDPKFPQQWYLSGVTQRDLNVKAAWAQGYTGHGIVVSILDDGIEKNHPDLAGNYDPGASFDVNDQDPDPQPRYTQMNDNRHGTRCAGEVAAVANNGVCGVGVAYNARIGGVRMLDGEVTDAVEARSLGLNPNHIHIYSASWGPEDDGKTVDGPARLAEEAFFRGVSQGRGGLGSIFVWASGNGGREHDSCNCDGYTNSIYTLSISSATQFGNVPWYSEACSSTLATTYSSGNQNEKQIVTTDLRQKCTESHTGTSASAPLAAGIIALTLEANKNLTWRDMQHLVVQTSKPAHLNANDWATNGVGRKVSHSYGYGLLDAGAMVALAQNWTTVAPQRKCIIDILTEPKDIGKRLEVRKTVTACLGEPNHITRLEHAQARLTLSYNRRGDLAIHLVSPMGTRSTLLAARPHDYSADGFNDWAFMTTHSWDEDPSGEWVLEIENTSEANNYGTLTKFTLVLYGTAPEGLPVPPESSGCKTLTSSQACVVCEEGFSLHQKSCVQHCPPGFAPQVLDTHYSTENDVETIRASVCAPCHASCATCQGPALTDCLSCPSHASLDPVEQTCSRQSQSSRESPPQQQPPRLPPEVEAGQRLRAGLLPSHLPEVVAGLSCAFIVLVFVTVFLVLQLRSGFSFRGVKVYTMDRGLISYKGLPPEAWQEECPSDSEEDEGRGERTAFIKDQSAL

For `O=c1cc(-c2cc(O)c(O)c(O)c2)oc2cc(O)cc(O)c12`, the Potency in assay [1] is 20 µM (active); in assay [4] it was 35.5 µM (active); in assay [5], 44.7 µM (active); in [7] it was 63.1 µM (active). Also, the Potency result (in assay [2]; in the assay with Furin (Homo sapiens); in [6]; in assay [8]; in assay [9]) was “inactive” each time. Besides, the molecule was called inactive in assay [3].

(Values after PubChem BioAssay (NCATS).)
